The results in this text go back to PubChem BioAssay (NCI).

Structures are written as SMILES. About 83,000 compounds went through this panel and 20% of them were active in at least one assay; those are over-represented in the sample as a whole.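 Each cell line was grown in a 96-well plate and treated with one concentration of compound for 48 hours. Values below 10 were considered active.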 Unmarked numbers belong to inactive results. The source made the active and inactive calls.

What all share (assay): NCI-60 one-dose screen, 48 h (100 = growth as untreated, 0 = no growth, -100 = all killed)
What all share (settings): 10 µM unless noted

Assay [1] relates to DU-145 prostate.
The subject of assay [2] is K-562 leukemia.
In assay [3] the test system is MALME-3M melanoma.
The subject of assay [4] is MDA-MB-231 breast.
The subject of assay [5] is RXF 393 renal.
Assay [6] has as its system SF-268 CNS.
The test system of assay [7] is SF-295 CNS.
Assay [8] concerns SF-539 CNS.
For assay [9], the system named is UACC-257 melanoma.
Assay [10] has as its system M14 melanoma.

Regarding `Cc1ccc(S(=O)(=O)NC(=O)NCCSSCCNC(=O)NS(=O)(=O)c2ccc(C)cc2)cc1`, the growth is 110% in assay [1]; 103% in assay [2]; 97.3% in assay [3]; 116% in assay [4]; 102% in [5]; 102% in assay [6]. Besides, the growth in [7] was 95.3%; in assay [8] it was 87.5%; in assay [9] it was 89.1%; in [10] it was 111%.

Regarding `Cc1cc2nc(C)c(C)nc2cc1C`, the growth in assay [1] is 115%; in [2], 119%; in [3], 109%; in [4], 101%; in assay [5], 109%; in assay [6], 109%. Besides, the growth in assay [7] is 89%; in assay [8], 104%; in assay [9], 97.8%; in assay [10] it was 108%.

For the molecule `COC(=O)c1ccc([N+](=O)[O-])c(C)c1`, the growth is 113% in [1]; 134% in [2]; 96.9% in [3]; 117% in [4]; 105% in assay [5]; 105% in assay [6]. Also, the growth is 109% in assay [7], 96.2% in assay [8], 101% in assay [9] and 94% in [10].

For the molecule `C=C1CC2(OC1=O)C(=O)N(C)c1ccc(I)cc12` (stereo not given), the growth in assay [1] is -95.2% (active); in assay [2] it was -50% (active); in assay [3], -77.1% (active); in assay [4], -2.19% (active); in assay [5], -73.4% (active); in assay [6], -75% (active). In addition, the growth was 55.4% in assay [7], -88.2% (active) in [8], -69.3% (active) in assay [9] and -76.6% (active) in assay [10].

For `C=CCC(OC(C)=O)c1ccc(OC)c(OC)c1` (stereo not given), the growth was 121% in [1]; 116% in [2]; 124% in assay [3]; 128% in assay [4]; 124% in [5]; 97.8% in assay [6]. Also, the growth is 101% in assay [7], 108% in [8], 103% in assay [9] and 108% in [10].

With `Cc1ccc(/C=N/NC(N)=S)s1`, the growth in [1] is 110%; in assay [2], 103%; in assay [3], 108%; in assay [4] it was 104%; in assay [5], 99.3%; in assay [6], 98.7%. Besides, the growth in [7] was 105%; in assay [8] it was 97.6%; in assay [9], 109%; in assay [10] it was 102%.

With `CCOC(=O)c1ccc(C(C)(C)C)cc1`, the growth was 104% in assay [1]; 94.5% in assay [2]; 103% in assay [3]; 114% in assay [4]; 118% in [5]; 98.9% in [6]. Moreover, the growth is 108% in assay [7], 110% in assay [8], 99.9% in assay [9] and 104% in assay [10].

Turning to `Clc1ccc(/C=C/c2ccccn2)cc1`, the growth in [1] was 109%; in assay [2], 107%; in assay [3], 108%; in [4] it was 98.9%; in assay [5], 116%; in assay [6], 91.3%. In addition, the growth in assay [7] is 100%; in assay [8], 94.2%; in assay [9], 103%; in [10], 101%.

Turning to `Nc1ccc(F)c(Cl)c1F`, the growth in assay [1] is 111%; in assay [2] it was 100%; in assay [3], 107%; in [4], 101%; in assay [5], 97.1%; in [6] it was 106%. Also, the growth is 107% in assay [7], 103% in assay [8], 118% in assay [9] and 97.2% in assay [10].

For the molecule `COC1(OC)C2(Cl)C(Cl)=C(Cl)C1(Cl)C1COCC12` (stereo not given), the growth in [1] is 102%; in assay [2] it was 97.3%; in assay [3] it was 110%; in assay [4], 105%; in [5] it was 103%; in assay [6] it was 108%. Also, the growth was 102% in assay [7], 109% in assay [8], 63.3% in assay [9] and 100% in assay [10].

For the molecule `Cc1ccc(C)c2c1CCC2=O`, the growth in assay [1] is 102%; in [2], 133%; in [3], 103%; in assay [4] it was 117%; in assay [5], 87.9%; in [6], 96.8%. Further, the growth in assay [7] was 91.6%; in [8] it was 95.6%; in assay [9], 107%; in [10] it was 95.7%.

`CCOC(=O)C(=O)CC(=O)c1ccccc1`: the growth was 102% in assay [1]; 118% in [2]; 100% in assay [3]; 92.9% in assay [4]; 103% in [5]; 96.7% in [6]. Also, the growth in assay [7] is 104%; in [8], 100%; in assay [9], 101%; in assay [10] it was 97.1%.

Take `CCCCCCCCCCCCCCCCCCSC(=N)N`: the growth in assay [1] was 59.2%; in assay [2], 40.4%; in assay [3] it was 82.8%; in assay [4], 29.5%; in assay [5], 71.5%; in [6], 60.8%. The growth in assay [7] was 80.9%; in assay [8], 86.6%; in assay [9] it was 80.5%; in [10], 60%.

On to `CC(CCC#N)(CCC#N)C(=O)c1ccccc1`, for which the growth in [1] was 106%; in assay [2] it was 104%; in assay [3], 114%; in [4], 109%; in assay [5], 98.6%; in assay [6], 112%. The growth in [7] is 113%; in [8], 115%; in [9] it was 106%; in assay [10], 115%.

Turning to `CCCC1OC(c2ccco2)OCC1CC` (stereo not given), the growth is 104% in assay [1]; 105% in assay [2]; 118% in assay [3]; 102% in assay [4]; 136% in assay [5]; 101% in [6]. The growth in assay [7] was 105%; in assay [8], 106%; in assay [9] it was 93.1%; in [10] it was 102%.

For `Cc1ccc(N)c(S(=O)(=O)O)c1`, the growth in assay [1] was 125%; in assay [2], 45.1%; in [3] it was 129%; in assay [4], 109%; in [5] it was 108%; in assay [6], 115%. In addition, the growth in assay [7] was 116%; in [8], 98.2%; in assay [9] it was 101%; in assay [10], 101%.
